{"source": "PubChem BioAssay AID463173", "about": "(ICCB-Longwood Screening Facility, Harvard Medical School, 2010)", "note": "About 4,300 (8.3%) of roughly 52,000 compounds were called active. This is one part of a sample in which actives are shown more often than they occur. Unmarked numbers belong to inactive results. No stated cut-off is given here; in the data, active means survival mostly below about 52% (no sharp cut-off); inactive means mostly above about 56%.", "data": [{"system": "DeltatarO mutant", "assay": "growth inhibition of S. aureus wild type versus tarO mutant, primary screen, teichoic acid synthesis inhibitors, RN4220, OD600 (AID 463173)", "conditions": "OD600, 18 h, hits give low values, screened at 18.75 µg/mL (by protocol)", "values": [{"smiles": "COc1ccccc1C(=O)NCCn1cc(SCc2ccccc2Cl)c2ccccc21", "survival": "34% (active)"}, {"smiles": "Cc1ccccc1OCC(=O)N1CCC(c2nc3ccccc3s2)CC1", "survival": "51%"}, {"smiles": "CSc1ccc(CNC(=O)CCn2c(=O)c3cccn3c3ccc(F)cc32)cc1", "survival": "59%"}, {"smiles": "CCC(Sc1nnc2c(n1)[nH]c1ccccc12)C(=O)Nc1ccccc1OC", "note": "(stereo not given)", "survival": "56%"}, {"smiles": "CCOc1cccc2cc(-c3nc(-c4ccccc4C)no3)c(=O)oc12", "survival": "76%"}, {"smiles": "O=C(CN1C(=O)COc2ccc(S(=O)(=O)N3CCCCCC3)cc21)N1CCN(c2cccc(Cl)c2)CC1", "survival": "95%"}, {"smiles": "COc1ccccc1CNC(=O)CCc1c(C)nc2c(c(C)nn2-c2ccc(C)c(C)c2)c1C", "survival": "69%"}, {"smiles": "Cc1ccc(CSc2c(C)cnc3c2c(=O)n(C)c(=O)n3C)cc1", "survival": "78%"}, {"smiles": "O=C(CC1N=C2c3ccccc3N=C(SCc3ccc(F)cc3)N2C1=O)NC1CCCCC1", "note": "(stereo not given)", "survival": "124%"}, {"smiles": "Cc1ccc(S(=O)(=O)N2C(=O)CCC2C(=O)NCc2ccco2)cc1", "note": "(stereo not given)", "survival": "77%"}, {"smiles": "COc1ccc(-n2c(=O)c3c4c(sc3n(Cc3cc(C)ccc3C)c2=O)CN(C(C)=O)CC4)c(OC)c1", "survival": "93%"}, {"smiles": "O=C(CSc1cn(CCNC(=O)c2ccccc2F)c2ccccc12)Nc1ccccc1F", "survival": "80%"}, {"smiles": "COc1ccc(-c2nc(CSCC(=O)NCCc3ccc(OC)c(OC)c3)c(C)o2)cc1", "survival": "79%"}, {"smiles": "CC(=O)c1cc(-c2ccc(F)cc2)n(CC(=O)NCc2ccc(C)cc2)c1C", "survival": "99%"}, {"smiles": "COc1ccccc1N1CCN(C(=O)CSc2n[nH]c(-c3ccccc3)n2)CC1", "survival": "88%"}, {"smiles": "Cn1c(=O)c2c(-c3ccc(Cl)cc3)n(CCc3ccccc3)cc2n(C)c1=O", "survival": "93%"}, {"smiles": "CCOc1ccc(CNC(=O)CCC(=O)N2CC(C)Sc3ccccc32)cc1", "note": "(stereo not given)", "survival": "56%"}, {"smiles": "Cn1nnnc1SCCCNCc1ccc(-c2ccc(Br)cc2)o1", "survival": "32% (active)"}, {"smiles": "Cc1cc(NC(=O)c2cc(-c3ccc(Cl)cc3)on2)nn1Cc1ccc(Cl)cc1", "survival": "140%"}, {"smiles": "COCCNC(=O)Cn1c(=O)n(-c2ccc(C)c(C)c2)c(=O)c2c3c(sc21)CCCCC3", "survival": "86%"}, {"smiles": "CC(C)CCn1c(SCc2cccc(F)c2)nc2ccsc2c1=O", "survival": "87%"}, {"smiles": "CCOC(=O)c1c(NC(=O)COc2cccc(C(F)(F)F)c2)sc2c1CCCCC2", "survival": "60% (active)"}, {"smiles": "Cc1cc(C)c2oc(-c3ccc(Cl)c(NC(=O)c4cccs4)c3)nc2c1", "survival": "55% (active)"}, {"smiles": "COc1ccc(N2CCN(C(=O)COCc3cc(-c4ccc5c(c4)OCO5)on3)CC2)cc1", "survival": "92%"}, {"smiles": "CCOc1ccc(NC(=O)Cn2cc(C(=O)c3ccc(F)cc3)c(=O)c3cc4c(cc32)OCCO4)cc1", "survival": "65%"}, {"smiles": "O=C(CCCCn1c(=O)c2ccccc2n(Cc2ccc(Cl)cc2)c1=O)NCc1ccccc1Cl", "survival": "97%"}, {"smiles": "O=c1[nH]c2cc3c(cc2cc1CN(CCO)C(=S)Nc1cccc(Cl)c1)OCO3", "survival": "69%"}, {"smiles": "NC(=O)CSc1ncc2c(n1)-c1ccccc1N(Cc1ccccc1)S2(=O)=O", "survival": "89%"}, {"smiles": "CN1C(=O)N(C)C2(CC1(C)C)CC(C)(C)N(C)C(=O)N2C", "survival": "102%"}, {"smiles": "CCc1ccc(-n2nc(CO)c(C(=O)NC(C)c3ccc(Cl)cc3)n2)cc1", "note": "(stereo not given)", "survival": "58%"}, {"smiles": "COc1ccc(Cc2nc3ccc(C(=O)NCCc4ccc(OC)c(OC)c4)cc3o2)cc1", "survival": "77%"}, {"smiles": "COc1cccc(-c2nnn(CCc3nn[nH]n3)n2)c1", "survival": "84%"}, {"smiles": "O=C(CNS(=O)(=O)c1cccs1)N1CCN(c2ccccc2Cl)CC1", "survival": "45% (active)"}, {"smiles": "Cc1ccc2nc(-c3ccc(NC(=O)COc4ccc(Cl)c(C)c4)cc3)sc2c1", "survival": "74%"}, {"smiles": "Cc1cccc(N2CCN(C(=O)c3cnn(-c4ccc(F)cc4F)c3C3CCN(C(=O)OC(C)(C)C)CC3)CC2)c1C", "survival": "82%"}, {"smiles": "Cc1nc(N)c(S(=O)(=O)c2ccccc2)c(Nc2ccc(Br)cc2)n1", "survival": "87%"}, {"smiles": "Cc1ccccc1OCCCCn1c(CCNC(=O)C(C)(C)C)nc2ccccc21", "survival": "36% (active)"}, {"smiles": "CC(C)(C)OC(=O)N1CC=C2C(C1)C(c1cccc(F)c1)C(C#N)=C(N)C2(C#N)C#N", "note": "(stereo not given)", "survival": "79%"}, {"smiles": "Cc1ccc(NC(=O)Cn2c(=O)n(CCCCC(=O)NCc3ccccc3Cl)c(=O)c3ccccc32)cc1", "survival": "83%"}, {"smiles": "CCCCc1nc2ccccc2c(C(=O)O)c1C", "survival": "75%"}, {"smiles": "Cc1nn(C)c(C)c1S(=O)(=O)N(CC(=O)Nc1ccc(F)cc1F)c1ccc(C(C)C)cc1", "survival": "94%"}, {"smiles": "CCC(=O)N1CCc2cc(Br)cc(S(=O)(=O)N3CCC(C(=O)Nc4ccc(OC)cc4)CC3)c21", "survival": "8% (active)"}, {"smiles": "CC1CCN(C(=O)CSc2c3c(nc4ccc(Cl)cc24)CCCC3)CC1", "survival": "0% (active)"}, {"smiles": "CC(=O)N1CCc2cc(CNC(=O)Nc3ccc(Br)c(C)c3)ccc21", "survival": "87%"}, {"smiles": "CC1=C(c2ccc(C)c(C)c2)S(=O)(=O)N=C1N1CCC(C(=O)N2CCC(C(N)=O)CC2)CC1", "survival": "-2% (active)"}, {"smiles": "O=S(=O)(NCCS(=O)(=O)N1CCN(c2cccc(Cl)c2)CC1)c1ccc(F)cc1", "survival": "83%"}, {"smiles": "CCS(=O)(=O)c1nc(S(=O)(=O)c2ccc(C)cc2)c(NCCCOC)s1", "survival": "97%"}, {"smiles": "Cc1ccc(-n2ncc3c(NCCC4=CCCCC4)ncnc32)cc1C", "survival": "119%"}, {"smiles": "CCOC(=O)c1cc2c(=O)n3ccccc3nc2n(Cc2ccco2)c1=NC(=O)c1cccc(C)c1", "survival": "33% (active)"}, {"smiles": "COc1cccc(C(=O)N(Cc2cccc(Cl)c2)Cc2ccco2)c1", "survival": "68%"}, {"smiles": "COc1cc(NC(=O)C2CCN(c3cnccn3)CC2)cc(OC)c1", "survival": "79%"}, {"smiles": "Cc1ccc(Cl)cc1NC(=O)COCc1cc(-c2ccco2)on1", "survival": "83%"}, {"smiles": "O=C(CSc1c2c(nc3cc(Cl)ccc13)CCCC2)N1CCN(c2ccccc2F)CC1", "survival": "50%"}, {"smiles": "CCc1ccccc1N(CC)C(=O)c1cc2c(s1)-c1ccccc1OC2", "survival": "-5% (active)"}, {"smiles": "CCCN(C(=O)c1cc2c(s1)-c1ccccc1OC2)c1ccccc1F", "survival": "-4% (active)"}, {"smiles": "COc1cc(Cl)c(C)cc1NC(=O)CSc1cc(=O)n(C)c2cc(Cl)ccc12", "survival": "63%"}, {"smiles": "Cc1ccc(CNC(=O)c2cnc(N3CCCCC3)c3ccccc23)cc1", "survival": "80%"}, {"smiles": "CCC(C(=O)Nc1cc(C)ccc1OC)n1nnc(C(=O)OC)c1C(=O)OC", "note": "(stereo not given)", "survival": "94%"}, {"smiles": "O=C(Cn1c(=O)nc(-c2ccccc2)c2cc(Cl)ccc21)Nc1ccc(F)c(Cl)c1", "survival": "75%"}, {"smiles": "CCOC(=O)CSc1nc2cc3c(cc2c(=O)n1CCCC(=O)NCc1ccc2c(c1)OCO2)OCO3", "survival": "83%"}, {"smiles": "CCOc1ccc(NC(=O)C2CCC(CNS(=O)(=O)c3ccc4c(c3)CCCC(=O)N4)CC2)cc1", "note": "(stereo not given)", "survival": "47% (active)"}, {"smiles": "Cc1sc2ncn(CC(=O)N(C)c3ccc(Br)cc3)c(=O)c2c1S(=O)(=O)N1CCC(C)CC1", "survival": "70%"}, {"smiles": "COc1ccc(NC(=O)c2ccco2)cc1NC(=O)C(C)Oc1ccc(Cl)cc1Cl", "note": "(stereo not given)", "survival": "28% (active)"}, {"smiles": "Cc1ccc(-c2nnn3c2nc(NC2CCC(C)CC2)c2ccccc23)cc1", "note": "(stereo not given)", "survival": "-4% (active)"}, {"smiles": "Cc1cccc2c1-c1sc(C(=O)N(C)c3cccc(C(F)(F)F)c3)cc1CO2", "survival": "52%"}]}]}
